Assay outcomes (PubChem BioAssay)
This is one part of a sample in which hits are shown more often than they occur.
LMNA splice mod = changes lamin A minigene splicing in HeLa cells | hit rate 0.01% among 200,000 | HeLa LMNA splicing GFP/RFP minigene ratio, 48 h | Potency, µM (doses to about 46.1 µM), usual class: inhibitors | AID 1487; active means well fitted inhibition curve with a large enough effect in the signal ratio, with a control signal flat, not every such curve was filed as active; inconclusive means small, poorly fitted or top-dose-only effect, or effect the other way, or a change in a side signal; the % refers to the signal ratio
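S3 HeLa cells stably expressing lamin A-EGFP splicing minigene plus DsRed2, 600 cells/well, 48 h compound exposure at 37C. Laser-scanning cytometry; analysed as GFP (500-530 nm)/RFP (575-640 nm) total intensity ratio; 0.5% DMSO vehicle.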
MLL CXXC-DNA inh = blocks binding of human MLL CXXC domain to DNA; Q03164; MLL-CXXC / FITC-HOXA9 DNA fluorescence polarization; Potency, µM (series often up to 115 µM), hits mostly inhibitors; hit rate 0.037% among 290,000; AID 2662; active means well fitted inhibition curve with a large enough effect in the polarisation, with a control signal flat, not every such curve was filed as active; inconclusive means small, poorly fitted or top-dose-only effect, or effect the other way, or a change in a side signal; inactive means no such curve, though single readings can be large or run the other way; the % refers to the polarisation
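Steps: dispense CXXC domain solution (7 uM) → pin compounds or unlabeled HOX-A9 DNA control → 5 min ambient → add FLSN-HOX-A9 solution (50 nM) → spin → 30 min ambient → fluorescence polarization. Tris pH 7.5/NaCl/DTT/BSA buffer.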
Menin MLL FP TR = inhibitors of human menin-MLL interaction, mutant MLL peptide | hit rate 0.23% among 270,000 | O00255 | Potency, µM (series often up to 61.6 µM), hits mostly inhibitors | AID 1768 | Menin + Texas Red MLL mutant peptide, fluorescence polarization; active means well fitted inhibition curve with a large enough effect in the polarisation, with a control signal flat, not every such curve was filed as active; inconclusive means small, poorly fitted or top-dose-only effect, or effect the other way, or a change in a side signal; inactive means no such curve, though single readings can be large or run the other way; the % refers to the polarisation
Target sequence (O00255 whole entry, looked up): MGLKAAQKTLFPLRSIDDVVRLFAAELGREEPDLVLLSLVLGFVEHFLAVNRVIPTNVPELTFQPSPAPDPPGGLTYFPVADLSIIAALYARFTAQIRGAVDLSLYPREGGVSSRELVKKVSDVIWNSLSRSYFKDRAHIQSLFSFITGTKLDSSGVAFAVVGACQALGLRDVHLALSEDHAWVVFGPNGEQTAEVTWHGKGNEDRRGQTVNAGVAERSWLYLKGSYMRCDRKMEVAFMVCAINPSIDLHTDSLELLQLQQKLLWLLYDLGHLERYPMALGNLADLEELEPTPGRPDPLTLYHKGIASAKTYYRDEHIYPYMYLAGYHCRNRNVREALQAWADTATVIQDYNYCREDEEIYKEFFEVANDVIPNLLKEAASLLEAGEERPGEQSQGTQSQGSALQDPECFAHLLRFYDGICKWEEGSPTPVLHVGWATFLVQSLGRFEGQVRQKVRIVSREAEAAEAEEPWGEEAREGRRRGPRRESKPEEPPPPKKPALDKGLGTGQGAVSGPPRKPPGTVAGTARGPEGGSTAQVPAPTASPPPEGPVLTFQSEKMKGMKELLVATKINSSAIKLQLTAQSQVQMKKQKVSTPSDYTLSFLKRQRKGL
Menin-MLL FL inh = inhibitors of human menin-MLL interaction, wild-type MLL peptide. Fluorescence polarization, fluorescein-MLL peptide displacement from menin. FP activity change, % at 61.4 µM. 290,000 tested, under 10 active; active means well fitted curve in the direction sought with a large enough effect in the polarisation, not every such curve was filed as active; inconclusive means small, poorly fitted or top-dose-only effect, or effect the other way, or a change in a side signal; inactive means no such curve, though single readings can be large or run the other way; the % refers to the polarisation
Of the large screens only hits and unclear results are named; the others gave an inactive call; ! = a repeat was not active.

CN(C)/C=N/c1c(C#N)cnn1-c1ccc(F)c(Cl)c1	none (no result: LMNA splice mod, MLL CXXC-DNA inh)
NS(=O)(=O)c1ccc(NC(=O)c2c(F)cccc2Cl)cc1	none (no result: LMNA splice mod, Menin MLL FP TR)
COc1ccc(-c2cc(C(=O)NC3=NCCS3)c3ccccc3n2)cc1OC	LMNA splice mod inconclusive, Menin MLL FP TR inconclusive
COc1ccc(-c2nnc3n2N=C(c2cc(OC)ccc2OC)CS3)cc1	none (no result: LMNA splice mod, MLL CXXC-DNA inh)
COCCNc1ncnc2ccc(-c3c(C)noc3C)cc12	LMNA splice mod 2.8µM (no result: MLL CXXC-DNA inh)
O=C(Nc1ccc(Cl)cc1)Nc1nnc(CSCc2ccc(Cl)cc2)s1	LMNA splice mod inconclusive, Menin MLL FP TR 7.94µM
O=C(NNc1c2ccccc2nc2ccccc12)c1ccc(O)cc1O	MLL CXXC-DNA inh inconclusive, Menin MLL FP TR inconclusive
Cc1nc2ccccc2oc1=O	none (no result: LMNA splice mod, MLL CXXC-DNA inh)
Cc1cccc(C)c1NC(=O)CCSCCc1ccccn1	none (no result: MLL CXXC-DNA inh, Menin MLL FP TR, Menin-MLL FL inh)
O=C(Oc1ccc(OC(=O)c2ccco2)c(S(=O)(=O)c2ccc(Br)cc2)c1)c1ccco1	LMNA splice mod inconclusive, Menin MLL FP TR 10µM
CC(C)n1cc(/C=C2/SC(=O)N(CC(=O)Nc3ccc4c(c3)OCO4)C2=O)c2ccccc21	LMNA splice mod inconclusive, Menin MLL FP TR 7.9µM
c1ccc2c(c1)SCc1c-2[nH]c2ccccc12	Menin MLL FP TR inconclusive (no result: LMNA splice mod, MLL CXXC-DNA inh)
CC(=O)c1c(O)cc(O)c(C(C)=O)c1O	none (no result: LMNA splice mod, Menin MLL FP TR)
Cc1cc(-c2ccc(N=Nc3ccc4c(S(=O)(=O)O)cc(S(=O)(=O)O)c(N)c4c3O)c(C)c2)ccc1N=Nc1ccc2c(S(=O)(=O)O)cc(S(=O)(=O)O)c(N)c2c1O	Menin MLL FP TR inconclusive, Menin-MLL FL inh inconclusive (no result: LMNA splice mod)
Cc1cc(N)ccc1N1CCCC1	MLL CXXC-DNA inh inconclusive, Menin MLL FP TR 28µM
N#Cc1cccc(-c2nc3cnc(Nc4ccccc4)nc3n(C[C@H]3CCCO3)c2=O)c1	Menin MLL FP TR 28µM, Menin-MLL FL inh inconclusive (no result: LMNA splice mod, MLL CXXC-DNA inh)
COc1ccc(NS(=O)(=O)c2cc(NC(=O)/C=C/c3cc(OC)ccc3OC)ccc2N2CCCCC2)cc1	Menin MLL FP TR 10µM
O=C(NNc1c2ccccc2nc2ccccc12)c1ccccc1O	LMNA splice mod 17.8µM, MLL CXXC-DNA inh inconclusive, Menin MLL FP TR inconclusive
Cc1ccc(S(=O)(=O)NC2CCCCCCC2)cc1	none (no result: LMNA splice mod)
O=C(NC1=NCCS1)c1cc(-c2ccc(-c3ccccc3)cc2)nc2ccccc12	LMNA splice mod inconclusive, Menin MLL FP TR 11µM (no result: MLL CXXC-DNA inh)
O=C(Nc1nnc(CC2=CCCCC2)s1)c1cccs1	LMNA splice mod inconclusive
Cn1cc(SCC(=O)Nc2ccc3c(c2)OCO3)c2ccccc21	none
Cc1nnc2c3ccccc3c(-c3cccs3)nn12	LMNA splice mod 7.9µM
OC[C@H]1O[C@@H](O[C@@H]2OC=C[C@H]3[C@H](O)[C@@H]4O[C@]4(CO)[C@@H]23)[C@H](O)[C@@H](O)[C@@H]1O	none (no result: LMNA splice mod, MLL CXXC-DNA inh)
O=C(Cc1ccc(Cl)cc1)Nc1ccc(NC(=O)c2ccccc2)cc1	Menin MLL FP TR 10µM
COc1ccc(Br)cc1CNc1ccc(N2CCOCC2)cc1	Menin MLL FP TR 14.1µM (no result: LMNA splice mod)
O=C(Nc1nc(-c2ccc(S(=O)(=O)N3CCCCCC3)cc2)cs1)c1cccs1	LMNA splice mod inconclusive, Menin MLL FP TR 22µM
Cc1cc(-c2nnc(SCC(=O)Nc3nc(-c4ccc(Cl)cc4)cs3)o2)no1	none (no result: LMNA splice mod, Menin MLL FP TR)
Cc1cc(C)cc(-n2nnnc2SCC(=O)Nc2nc(-c3ccc(F)cc3)cs2)c1	LMNA splice mod inconclusive, Menin MLL FP TR 35µM
COc1ccc(CNc2ncnc3ccc(-c4c(C)noc4C)cc23)c(OC)c1	LMNA splice mod 2.8µM (no result: MLL CXXC-DNA inh)
CCOC(=O)C1=C(c2ccccc2)N=c2s/c(=C\c3ccc(O)cc3)c(=O)n2C1c1cccs1 (stereo not given)	LMNA splice mod inconclusive, MLL CXXC-DNA inh inconclusive, Menin MLL FP TR 35µM, Menin-MLL FL inh inconclusive
CCCCCCCCCCCCCCCCOC[C@H](COP(=O)([O-])OCC[N+](C)(C)C)OC(=O)CCCCCCCC(=O)O	none (no result: LMNA splice mod, MLL CXXC-DNA inh)
O=C1CC(N(CCc2ccccc2)C(=S)Nc2cc(Cl)ccc2Cl)C(=O)N1c1c(Cl)cccc1Cl (stereo not given)	Menin MLL FP TR 10µM
CC12CCC=CC1C(c1ccc3ccccc3c1C=Cc1ccccc1)N(Cc1ccccc1)C2=O (stereo not given)	none (no result: LMNA splice mod, MLL CXXC-DNA inh)
O=C(C[n+]1ccc(CCSc2ccc(F)cc2)cc1)c1ccccc1	Menin MLL FP TR 17.8µM, Menin-MLL FL inh inconclusive
COc1ccccc1CCNC(=O)C(=O)NCC(c1cccs1)S(=O)(=O)c1cccs1 (stereo not given)	none (no result: MLL CXXC-DNA inh, Menin MLL FP TR, Menin-MLL FL inh)
Cc1nn(C)c(C)c1CN(C)C(=O)C1(C)CC1(Br)Br (stereo not given)	none
CCOc1ccc(C(=O)NCC(c2ccc(Cl)cc2)N2CCCCC2)cc1 (stereo not given)	none (no result: MLL CXXC-DNA inh, Menin MLL FP TR, Menin-MLL FL inh)
